Laboratory results as given in the supplement of paper PMC12494721.
Counter-ions that a name gives are not always drawn.

How the values were obtained:
Details in all cases: incubation time: 27 h, anaerobic, 37 °C;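 for the amine columns active = adjusted P below 0.05 in both replicates with a change the same way and a mean fold change under 0.8 or over 1.25; inactive = the rest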
[1] = test system: Clostridium sporogenes DSM 1664; assay: growth (OD595) fold change vs plate DMSO controls (fold change (ratio)); higher = more growth
Procedure, shortened: (§1)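 Growth is calculated as fold change against the median of the DMSO control wells on each plate. Readings at 595 nm from anaerobic mGAM cultures (96-well, 27 h, 37 °C) were blank-subtracted, background-corrected with 20 µM compound solutions in water, and converted to OD by a calibration factor of 5. Fold changes above 1.5 were recorded as NA, and results are means of 2 biological replicates.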

Escherichia coli IAI1 [2] = assay: as above
Procedure, shortened: as §1

[3] = test system: Klebsiella aerogenes DSM 30053; assay: as above
Procedure, shortened: as §1

[4] = test system: Ruminococcus gnavus DSM 108212; assay: as above
Procedure, shortened: as §1

[5] = test system: Klebsiella aerogenes DSM 30053; assay: fold change of Histamine concentration vs plate DMSO controls (fold change (ratio)); higher = more amine produced, active = hit call of the paper (significant change in both replicates, either direction)
Procedure, shortened: (§2)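 Anaerobic mGAM cultures of four gut bacterial strains were grown at 37 °C for 27 h in 80 µL wells, starting at OD 0.1 before 1:1 dilution. Compounds were at 20 µM final (sweeteners 50 µM). Whole cultures were extracted with cold acetonitrile/methanol containing 0.1% formic acid and centrifuged. Amines were quantified by LC–triple-quadrupole MS (dynamic MRM) against external calibration curves and drift-corrected within batch. Each value is the fold change versus plate DMSO controls, averaged over 2 biological replicates.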

[6] = test system: Clostridium sporogenes DSM 1664; assay: fold change of Tryptamine concentration vs plate DMSO controls (fold change (ratio)); higher = more amine produced, active = hit call of the paper (significant change in both replicates, either direction)
Procedure, shortened: as §2

[7] = test system: Ruminococcus gnavus DSM 108212; assay: as above
Procedure, shortened: as §2

Escherichia coli IAI1 [8] = assay: fold change of Putrescine concentration vs plate DMSO controls (fold change (ratio)); higher = more amine produced, active = hit call of the paper (significant change in both replicates, either direction)
Procedure, shortened: as §2

[9] = test system: Klebsiella aerogenes DSM 30053; assay: as above
Procedure, shortened: as §2

Escherichia coli IAI1 [10] = assay: fold change of Cadaverine concentration vs plate DMSO controls (fold change (ratio)); higher = more amine produced, active = hit call of the paper (significant change in both replicates, either direction)
Procedure, shortened: as §2

[11] = test system: Klebsiella aerogenes DSM 30053; assay: as above
Procedure, shortened: as §2

[12] = test system: Ruminococcus gnavus DSM 108212; assay: fold change of 2-Phenylethylamine concentration vs plate DMSO controls (fold change (ratio)); higher = more amine produced, active = hit call of the paper (significant change in both replicates, either direction)
Procedure, shortened: as §2

Row | Structure (SMILES) | growth [1] | growth (Escherichia coli IAI1 [2]) | growth [3] | growth [4] | fold change of Histamine concentration [5] | fold change of Tryptamine concentration [6] | fold change of Tryptamine concentration [7] | fold change of Putrescine concentration (Escherichia coli IAI1 [8]) | fold change of Putrescine concentration [9] | fold change of Cadaverine concentration (Escherichia coli IAI1 [10]) | fold change of Cadaverine concentration [11] | fold change of 2-Phenylethylamine concentration [12]
1 | CN(C)CCCSC(=N)N [Dimaprit dihydrochloride] (20 µM) | 1.04 | 1.04 | 1.02 | 1.03 | 0.939 (inactive) | 0.955 (inactive) | 1.07 (inactive) | 1 (inactive) | 0.996 (inactive) | 0.998 (inactive) | 0.993 (inactive) | 1.07 (inactive)
2 | CN(C)C(=O)COC(=O)Cc1ccc(OC(=O)c2ccc(NC(=N)N)cc2)cc1 [Camostat mesylate] (20 µM) | 1.07 | 1.01 | 1.04 | 0.958 | 0.897 (inactive) | 1.01 (inactive) | 0.982 (inactive) | 1.02 (inactive) | 1.02 (inactive) | 1.02 (inactive) | 1.02 (inactive) | 0.999 (inactive)
3 | CS(=O)(=O)c1ccc(C2=C(c3ccccc3)C(=O)OC2)cc1 [Rofecoxib] (20 µM) | 1 | 0.962 | 0.973 | 1.1 | 0.981 (inactive) | 1.2 (inactive) | 1.08 (inactive) | 1.02 (inactive) | 0.99 (inactive) | 1.04 (inactive) | 1.01 (inactive) | 1.07 (inactive)
4 | Nc1nc2ccc(OC(F)(F)F)cc2s1 [Riluzole hydrochloride] (20 µM) | 0.972 | 0.95 | 1.06 | 0.998 | 1.08 (inactive) | 0.945 (inactive) | 0.96 (inactive) | 0.97 (inactive) | 0.988 (inactive) | 0.987 (inactive) | 0.983 (inactive) | 0.968 (inactive)
5 | Cn1cc(C(=O)Nc2ccc(F)cc2-c2ccc(Cl)c(Cl)c2)c(C(F)F)n1 (20 µM) | 1.12 | 1 | 0.972 | 1.21 | 1.06 (inactive) | 1.01 (inactive) | 0.907 (inactive) | 1.01 (inactive) | 1.01 (inactive) | 0.998 (inactive) | 0.986 (inactive) | 0.931 (inactive)
6 | OC[C@@H](O)[C@@H](O)[C@@H](O)[C@@H](O)CO [Allitol] (50 µM) | 0.907 | 1.08 | 1.11 | 0.986 | 0.908 (inactive) | 1 (inactive) | 0.953 (inactive) | 1.02 (inactive) | 1.03 (inactive) | 0.992 (inactive) | 1.02 (inactive) | 0.932 (inactive)
7 | CCCCNc1ccc(C(=O)OCCOCCOCCOCCOCCOCCOCCOCCOCCOC)cc1 [Benzonatate] (20 µM) | 0.953 | 1.03 | 1.04 | 0.922 | 0.929 (inactive) | 0.96 (inactive) | 0.971 (inactive) | 1 (inactive) | 0.995 (inactive) | 1.04 (inactive) | 1.01 (inactive) | 0.936 (inactive)
8 | COc1cc(N)c(Cl)cc1C(=O)NC1CCN(Cc2ccccc2)CC1 [Clebopride maleate] (20 µM) | 1.05 | 0.95 | 0.981 | 0.875 | 1 (inactive) | 1.01 (inactive) | 0.985 (inactive) | 0.926 (inactive) | 0.976 (inactive) | 0.984 (inactive) | 0.999 (inactive) | 0.985 (inactive)
9 | OC[C@H]1O[C@H](O[C@]2(CCl)O[C@H](CCl)[C@@H](O)[C@@H]2O)[C@H](O)[C@@H](O)[C@H]1Cl [Sucralose] (50 µM) | 1 | 0.927 | 1.03 | 1.36 | 0.892 (inactive) | 1.28 (active) | 1.11 (inactive) | 0.948 (inactive) | 0.943 (inactive) | 1.09 (inactive) | 1.06 (inactive) | 1.2 (inactive)
10 | COc1ccc2c(c1)c(CC(=O)O)c(C)n2C(=O)c1ccc(Cl)cc1 [Indomethacin] (20 µM) | 0.988 | 1 | 1.02 | 1.04 | 0.997 (inactive) | 0.988 (inactive) | 0.981 (inactive) | 1.01 (inactive) | 1.01 (inactive) | 1 (inactive) | 0.989 (inactive) | 0.979 (inactive)
11 | Clc1ccc2c(c1)CCc1cccnc1C2=C1CCNCC1 [Desloratadine] (20 µM) | 0.922 | 0.981 | 0.992 | 0.972 | 1.07 (inactive) | 1.11 (inactive) | 0.962 (inactive) | 1 (inactive) | 1.01 (inactive) | 0.976 (inactive) | 0.987 (inactive) | 1.02 (inactive)
12 | COC(=O)C1=C(C)NC(C)=C(C(=O)OC)C1c1ccccc1[N+](=O)[O-] [Nifedipine] (20 µM) | 1.07 | 1.12 | 0.991 | 0.883 | 1.05 (inactive) | 1.02 (inactive) | 1 (inactive) | 1.05 (inactive) | 1.01 (inactive) | 0.955 (inactive) | 1 (inactive) | 0.92 (inactive)
13 | CCC(=O)c1ccc(O)cc1 [Paroxypropione] (20 µM) | 0.967 | 0.989 | 0.996 | 1 | 1.03 (inactive) | 0.946 (inactive) | 1.02 (inactive) | 1.01 (inactive) | 1.02 (inactive) | 1.01 (inactive) | 1.01 (inactive) | 0.952 (inactive)
14 | C[C@H]1O[C@H](O[C@H]2[C@H](O)[C@@H](O)[C@@H](O[C@@H]([C@H](O)[C@@H](O)C=O)[C@H](O)CO)O[C@@H]2CO)[C@H](O)[C@@H](O)[C@@H]1N[C@H]1C=C(CO)[C@@H](O)[C@H](O)[C@H]1O [Acarbose] (20 µM) | 0.918 | 1.03 | 1.04 | 1.05 | 1.15 (inactive) | 1.02 (inactive) | 0.997 (inactive) | 0.948 (inactive) | 1.07 (inactive) | 1.12 (inactive) | 0.996 (inactive) | 0.978 (inactive)
15 | C[C@H](CC[C@@H](O[C@@H]1O[C@H](CO[C@@H]2O[C@H](CO)[C@@H](O)[C@H](O)[C@H]2O)[C@@H](O)[C@H](O)[C@H]1O[C@@H]1O[C@H](CO)[C@@H](O)[C@H](O)[C@H]1O)C(C)(C)O)[C@H]1CC[C@@]2(C)[C@@H]3CC=C4[C@@H](CC[C@H](O[C@@H]5O[C@H](CO[C@@H]6O[C@H](CO)[C@@H](O)[C@H](O)[C@H]6O)[C@@H](O)[C@H](O)[C@H]5O)C4(C)C)[C@]3(C)[C@H](O)C[C@]12C [Mogroside V] (50 µM) | 0.958 | 0.906 | 1 | 1.22 | 1.03 (inactive) | 1.12 (inactive) | 0.979 (inactive) | 0.939 (inactive) | 1 (inactive) | 1.11 (inactive) | 1.02 (inactive) | 0.964 (inactive)
16 | COc1ccc(C2CNC(=O)C2)cc1OC1CCCC1 (configuration not stated) [Rolipram] (20 µM) | 0.936 | 0.98 | 1.03 | 0.936 | 0.951 (inactive) | 1.03 (inactive) | 1.03 (inactive) | 0.954 (inactive) | 0.989 (inactive) | 0.984 (inactive) | 1 (inactive) | 1.06 (inactive)
17 | Cc1cn([C@H]2C=C[C@@H](CO)O2)c(=O)[nH]c1=O [Stavudine] (20 µM) | 0.967 | 0.807 | 0.99 | 0.994 | 1.04 (inactive) | 0.97 (inactive) | 1.01 (inactive) | 0.927 (inactive) | 1.04 (inactive) | 1.21 (inactive) | 0.991 (inactive) | 1.02 (inactive)
18 | CN(C)[C@@H]1C(=O)C(C(=O)NCNCCCC[C@H](N)C(=O)O)=C(O)[C@@]2(O)C(=O)C3=C(O)c4c(O)cccc4[C@@](C)(O)[C@H]3C[C@@H]12 [Lymecycline] (20 µM) | 0.746 | 1.23 | 0.995 | 0.941 | 1.05 (inactive) | 0.933 (inactive) | 0.996 (inactive) | 1.2 (inactive) | 1.03 (inactive) | 1.11 (inactive) | 0.999 (inactive) | 1.02 (inactive)
19 | Cc1cccc(C)c1NC(=O)C1CCCCN1C (configuration not stated) [Mepivacaine hydrochloride] (20 µM) | 1.21 | 1.02 | 1.08 | 0.946 | 0.905 (inactive) | 1.02 (inactive) | 1.06 (inactive) | 1 (inactive) | 0.977 (inactive) | 1 (inactive) | 1.01 (inactive) | 1.05 (inactive)
20 | CC(C[N+](C)(C)C)OC(N)=O (configuration not stated) [Bethanechol chloride] (20 µM) | 0.85 | 0.962 | 0.937 | 0.707 | 0.98 (inactive) | 1.01 (inactive) | 1.01 (inactive) | 1.03 (inactive) | 1.01 (inactive) | 1 (inactive) | 1 (inactive) | 1.01 (inactive)
21 | CC(C)c1nc(N(C)S(C)(=O)=O)nc(-c2ccc(F)cc2)c1/C=C/[C@@H](O)C[C@@H](O)CC(=O)O [Rosuvastatin] (20 µM) | 0.904 | 1.22 | 1.02 | 1.01 | 0.953 (inactive) | 1.03 (inactive) | 0.989 (inactive) | 1.06 (inactive) | 1 (inactive) | 0.951 (inactive) | 0.989 (inactive) | 1 (inactive)
